Data: PubChem BioAssay AID1159580 (chemical genetic matrix, 2015)
Values joined by “and” are separate entries in the source; they are usually repeats but may differ in a detail not shown here. Equal values may be shown once. Among all 5,500 compounds or so, about 2,000 (36%) were called active. Roughly 18% stayed inconclusive and do not appear here. Cut-off read from the data, not from the text of the source: active = normalized growth mostly below about 0.91 (no sharp cut-off); inconclusive = no clear call, values can overlap the other calls; inactive = mostly above about 0.92. Some of the results follow.

Test: chemical genetic growth profiling, strain panel (AID 1159580);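 note: tested at 20 µM; growth read once vehicle control cultures reached saturation at 30 °C; 1 = growth at the plate median or of vehicle wells; lower values mean less growth of the strain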
Settings: growth OD

Measured: normalized growth

C[N+]1(CCCCC[N+]2(C)CCCC2)CCCC1
inactive: S. cerevisiae deletion strains, locus YJR043C, strain POL32, stronger effect = lower value 1.01 | S. cerevisiae deletion strains, locus YJR075W, strain HOC1, stronger effect = lower value 1.02 and 0.994 | S. cerevisiae deletion strains, locus YKL009W, strain mrt4, stronger effect = lower value 1.04 | S. cerevisiae deletion strains, locus YKL068W, stronger effect = lower value 1.01 | S. cerevisiae deletion strains, locus YKL085W, strain MDH1 (second series), stronger effect = lower value 1.01 | S. cerevisiae deletion strains, locus YKL085W, strain MDH1, stronger effect = lower value 1.01 | S. cerevisiae deletion strains, locus YKL160W, strain elf1, stronger effect = lower value 1.01 | S. cerevisiae deletion strains, locus YKL190W, strain CNB1, stronger effect = lower value 1.01 | S. cerevisiae deletion strains, locus YKR001C, strain vps1, stronger effect = lower value 1.01 | S. cerevisiae deletion strains, locus YKR026C, strain gcn3, stronger effect = lower value 1 | S. cerevisiae deletion strains, locus YKR091W, strain srl3, stronger effect = lower value 1 | S. cerevisiae deletion strains, locus YLL001W, strain dnm1, stronger effect = lower value 1 | S. cerevisiae deletion strains, locus YLL026W, stronger effect = lower value 0.992 | S. cerevisiae deletion strains, locus YLL041C, strain sdh2, stronger effect = lower value 0.999 | S. cerevisiae deletion strains, locus YLR027C, strain aat2, stronger effect = lower value 0.992 | S. cerevisiae deletion strains, locus YLR039C, strain RIC1, stronger effect = lower value 1.02 | S. cerevisiae deletion strains, locus YLR058C, strain SHM2, stronger effect = lower value 1.01 | S. cerevisiae deletion strains, locus YLR102C, strain apc9, stronger effect = lower value 1.02 | S. cerevisiae deletion strains, locus YLR221C, strain rsa3, stronger effect = lower value 1 | S. cerevisiae deletion strains, locus YLR258W, strain gsy2, stronger effect = lower value 0.998 | S. cerevisiae deletion strains, locus YLR262C, strain YPT6 (second series), stronger effect = lower value 1.03 | S. cerevisiae deletion strains, locus YLR262C, strain YPT6, stronger effect = lower value 1.03 | S. cerevisiae deletion strains, locus YLR268W, strain sec22, stronger effect = lower value 1.03 | S. cerevisiae deletion strains, locus YLR320W, strain mms22, stronger effect = lower value 0.993 | S. cerevisiae deletion strains, locus YLR330W, strain CHS5, stronger effect = lower value 1 | S. cerevisiae deletion strains, locus YLR342W, strain FKS1 (second series), stronger effect = lower value 1.01 | S. cerevisiae deletion strains, locus YLR342W, strain FKS1, stronger effect = lower value 0.995 | S. cerevisiae deletion strains, locus YLR357W, strain rsc2, stronger effect = lower value 0.963 | S. cerevisiae deletion strains, locus YLR370C, strain arc18, stronger effect = lower value 1 | S. cerevisiae deletion strains, locus YLR371W, strain rom2, stronger effect = lower value 1.03 | S. cerevisiae deletion strains, locus YLR384C, strain iki3, stronger effect = lower value 0.992 | S. cerevisiae deletion strains, locus YLR418C, strain cdc73, stronger effect = lower value 1.02 | S. cerevisiae deletion strains, locus YML016C, strain PPZ1, stronger effect = lower value 1.01 | S. cerevisiae deletion strains, locus YML032C, strain rad52, stronger effect = lower value 1.03 | S. cerevisiae deletion strains, locus YML120C, strain ndi1, stronger effect = lower value 0.99 | S. cerevisiae deletion strains, locus YML124C, strain tub3, stronger effect = lower value 1.02 | S. cerevisiae deletion strains, locus YMR058W, strain fet3, stronger effect = lower value 0.999 | S. cerevisiae deletion strains, locus YMR078C, strain ctf18, stronger effect = lower value 1.03 | S. cerevisiae deletion strains, locus YMR125W, strain sto1, stronger effect = lower value 0.979 | S. cerevisiae deletion strains, locus YMR129W, stronger effect = lower value 0.999 | S. cerevisiae deletion strains, locus YMR205C, strain PFK2, stronger effect = lower value 1.01 | S. cerevisiae deletion strains, locus YMR223W, strain ubp8, stronger effect = lower value 1 | S. cerevisiae deletion strains, locus YMR231W, strain pep5, stronger effect = lower value 0.993 | S. cerevisiae deletion strains, locus YMR263W, strain SAP30, stronger effect = lower value 1.01 | S. cerevisiae deletion strains, locus YMR307W, strain GAS1, stronger effect = lower value 1 and 1.02 | S. cerevisiae deletion strains, locus YNL067W, strain RPL9B, stronger effect = lower value 1.02 | S. cerevisiae deletion strains, locus YNL071W, strain lat1, stronger effect = lower value 0.997 | S. cerevisiae deletion strains, locus YNL128W, strain TEP1, stronger effect = lower value 1.01 | S. cerevisiae deletion strains, locus YNL153C, strain GIM3, stronger effect = lower value 1.01 and 1.02 | S. cerevisiae deletion strains, locus YNL175C, strain NOP13, stronger effect = lower value 0.993 | S. cerevisiae deletion strains, locus YNL197C, strain WHI3, stronger effect = lower value 0.982 | S. cerevisiae deletion strains, locus YNL209W, strain ssb2, stronger effect = lower value 0.995 | S. cerevisiae deletion strains, locus YNL224C, strain SQS1, stronger effect = lower value 0.988 | S. cerevisiae deletion strains, locus YNL233W, strain BNI4, stronger effect = lower value 1.01 | S. cerevisiae deletion strains, locus YNL248C, strain rpa49, stronger effect = lower value 0.996 | S. cerevisiae deletion strains, locus YNL250W, strain rad50, stronger effect = lower value 1.02 | S. cerevisiae deletion strains, locus YNL271C, strain bni1, stronger effect = lower value 1.01 | S. cerevisiae deletion strains, locus YNL298W, strain CLA4, stronger effect = lower value 1.02 | S. cerevisiae deletion strains, locus YNL307C, strain MCK1, stronger effect = lower value 1.03 | S. cerevisiae deletion strains, locus YNL322C, strain KRE1 (second series), stronger effect = lower value 0.998 | S. cerevisiae deletion strains, locus YNL322C, strain KRE1, stronger effect = lower value 1 | S. cerevisiae deletion strains, locus YNR049C, strain mso1, stronger effect = lower value 0.994 | S. cerevisiae deletion strains, locus YNR052C, strain pop2, stronger effect = lower value 1.02 | S. cerevisiae deletion strains, locus YOL006C, strain TOP1, stronger effect = lower value 1.04 | S. cerevisiae deletion strains, locus YOL012C, strain htz1 1.04 | S. cerevisiae deletion strains, locus YOL147C, strain pex11, stronger effect = lower value 1.02 | S. cerevisiae deletion strains, locus YOR001W, strain rrp6, stronger effect = lower value 0.995 | S. cerevisiae deletion strains, locus YOR061W, strain CKA2, stronger effect = lower value 1.01 | S. cerevisiae deletion strains, locus YOR069W, strain VPS5, stronger effect = lower value 1 | S. cerevisiae deletion strains, locus YOR070C, strain gyp1, stronger effect = lower value 0.998 | S. cerevisiae deletion strains, locus YOR080W, strain dia2, stronger effect = lower value 0.987 | S. cerevisiae deletion strains, locus YOR083W, strain WHI5 (second series), stronger effect = lower value 1.01 | S. cerevisiae deletion strains, locus YOR083W, strain WHI5, stronger effect = lower value 0.993 | S. cerevisiae deletion strains, locus YOR106W, strain vam3, stronger effect = lower value 1.01 | S. cerevisiae deletion strains, locus YOR136W, strain idh2, stronger effect = lower value 1.01 | S. cerevisiae deletion strains, locus YOR144C, strain elg1, stronger effect = lower value 1.02 | S. cerevisiae deletion strains, locus YOR184W, strain ser1, stronger effect = lower value 1.03 | S. cerevisiae deletion strains, locus YOR265W, strain rbl2, stronger effect = lower value 0.994 | S. cerevisiae deletion strains, locus YOR270C, strain vph1, stronger effect = lower value 1.02 | S. cerevisiae deletion strains, locus YOR290C, strain snf2, stronger effect = lower value 0.996 | S. cerevisiae deletion strains, locus YOR316C, strain cot1, stronger effect = lower value 1.01 | S. cerevisiae deletion strains, locus YPL051W, strain arl3, stronger effect = lower value 0.999 | S. cerevisiae deletion strains, locus YPL055C, strain LGE1, stronger effect = lower value 1.03 | S. cerevisiae deletion strains, locus YPL078C, strain atp4, stronger effect = lower value 0.997 | S. cerevisiae deletion strains, locus YPL106C, strain sse1, stronger effect = lower value 0.985 | S. cerevisiae deletion strains, locus YPL240C, strain hsp82, stronger effect = lower value 0.982 | S. cerevisiae deletion strains, locus YPL241C, strain CIN2, stronger effect = lower value 1.01 and 0.991 | S. cerevisiae deletion strains, locus YPR119W, strain clb2, stronger effect = lower value 1.02 | S. cerevisiae deletion strains, locus YPR141C, strain kar3, stronger effect = lower value 1.01 | S. cerevisiae deletion strains, locus YPR163C, strain tif3, stronger effect = lower value 1.02 | S. cerevisiae deletion strains, locus YPR167C, strain met16, stronger effect = lower value 1.01 | S. cerevisiae deletion strains, strain wtn01, stronger effect = lower value 1.01 | S. cerevisiae strains, strain wild type, stronger effect = lower value 1.01
